# The campaign covered roughly 2,300 compounds. About 550 (24%) were called active. These entries were drawn from the full list. Entries with a potency or affinity are not part of this list. Values without a mark were called inactive. No rule for the calls is given here.
# Experiment: Vero E6 cell cytotoxicity, dose response, cytotoxicity control for non-replicating M. tuberculosis project, secondary assay (AID 492998);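 also: 100% = vehicle-treated cells and 0% = background wells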
# Settings: series mostly up to 20 µM; viability: at the top concentration
row,SMILES,viability [%]
1,O=C(Nc1nnc(C2=COCCO2)o1)c1ccc(F)cc1,83.1
2,O=C(Nc1ncc2c(n1)-c1ccccc1OC2)c1ccc(F)cc1,98.9
3,CCOC(=O)CNCCC(=O)c1ccc(Br)cc1,92.9
4,COc1ccc(S(=O)(=O)NCc2ccc3c(c2)cc(C)n3C)cc1,103
5,NC(N)=Nc1nc(-c2ccccc2)c2ccccc2n1,97
6,COC(=O)COc1ccc(-c2nn(C)c(=O)c3ccccc23)cc1,90.4
7,COC(=O)[C@H](CC(C)C)NC(=O)NCCC1=CCCCC1,87.6
8,O=C(NCc1cccs1)c1cc(-c2ccc(O)cc2)on1,89.1
9,CC1CCN(CCOCCSc2ccc(Cl)cc2)CC1,88.8
10,O=C(CCSc1ccccn1)c1ccccc1,87.2
11,CCOc1ccc(-c2ccc(SCC)nn2)cc1,93.3
12,Nc1c(C(=O)NC2CCCCC2)nsc1C(=O)OCC(=O)NC1CCCCC1,97
13,CCC(C)c1ccc(OCCn2ccnc2)cc1 (stereo not drawn),83.8
14,O=C(N/N=C/C(Br)=C/c1ccccc1)c1cnccn1,88.9
15,O=C(N/N=C/C(Br)=C/c1ccccc1)c1ccncc1,105
16,O=C(Cc1ccccc1)Nc1ccc(C(=O)NCC2COc3ccccc3O2)cc1 (stereo not drawn),94.7
17,O=C(NCc1ccc(Cl)cc1)c1n[nH]c([N+](=O)[O-])c1Cl,105
18,CCOc1ccc(NC(=O)COc2ccc3c(c2)OCO3)cc1,100
19,Cc1cccc(OCCCCc2c(C)n[nH]c2C)c1,86.5
20,CC(C)(C)c1ccccc1OCCOCCN1CCCCCC1,75.2
21,Cc1ccc(C(=O)NCCOc2cccc(C)c2)cc1,101
22,Cc1cc(OCc2cc(C(=O)N(C)CCc3cnn(C)c3)no2)cc(C)c1Cl,77.5
23,COc1cccc(COC(=O)c2sc3nc4n(c(=O)c3c2C)CCC4)c1OC,99.9
24,CCOc1ccc(OCCSc2ccc(S(=O)(=O)N3CCN(C)CC3)cn2)cc1,91.8
25,O=C(CCN1CCOCC1)c1ccc(Br)cc1,82.3

row,SMILES,viability [%]
1,Cc1cc(C(=O)N/N=C/C=C/c2ccccc2)c(C)o1,81
2,Nc1ccc2c(c1)oc1ccccc12,98.2
3,CCCc1nnc(-c2ccc(OC)cc2)o1,97
4,Cc1ccc(SCCC(=O)OCC(=O)NCC2CCCCC2)cc1,101
5,NC(=O)CN1CCN(C2CC(=O)N(CCc3ccccc3)C2=O)CC1 (stereo not drawn),107
6,NNC(=O)COc1cccc(Oc2ccccc2)c1,107
7,CCOC(=O)COc1ccc2c3c(c(=O)oc2c1C)CCC3,92.1
8,O=Cc1coc2ccc3ccccc3c2c1=O,95.9
9,O=C(OCc1ccc([N+](=O)[O-])cc1)c1ccc2ccccc2n1,96.5
10,Cc1cc(C=C2C(=O)N(C)C(=S)N(C)C2=O)c(C)n1-c1cccnc1,113
11,Cc1ccc2nc(C)c3c(c2c1)SCC3,103
12,CCCCn1c(=O)c(C(=O)Nc2nnc(C(C)C)s2)c(O)c2ccccc21,91.5
13,CCOC(=O)Cc1csc(NC(=O)COc2ccc3c(c2)CCC3)n1,103
14,CCCCCCn1c(=O)c(C(=O)Nc2nnc(C)s2)c(O)c2ccccc21,83.8
15,O=C(NC(=S)N1CCN(C/C=C/c2ccccc2)CC1)c1ccco1,113
16,Brc1ccc(-c2ccc(CNCc3ccccn3)o2)cc1,91.8
17,Cc1ccccc1OCCCCc1c(C)n[nH]c1C,81.3
18,O=C(COC(=O)CC12CC3CC(CC(C3)C1)C2)Nc1cccnc1Cl,83.2
19,NC(=O)COc1ccc2cc(-c3ccc(F)cc3)c(=O)oc2c1,86.5
20,COc1ccc(/C=N/NC(=O)c2ccncc2)cc1CN1CCOCC1,106
21,O=C(COc1c(Br)cc(Br)c2cccnc12)N1CCCCC1,93.4
22,CCOC(=O)C1(CCc2ccccc2)CCN(Cc2ccccn2)CC1,96.7
23,COc1cc(NC(=O)N2CCOCC2)cc(OC)c1,106
24,COc1ccc2cc(C(=O)C3CCCN(Cc4ccccn4)C3)ccc2c1 (stereo not drawn),88.9
25,Oc1ccc(F)c2cccnc12,98

row,SMILES,viability [%]
1,O=C(CCN1CCOCC1)c1ccc(Cl)cc1,82.1
2,COc1ccc(C(=O)Oc2cccc3cccnc23)cc1S(=O)(=O)N1CCOCC1,91
3,Cc1ccc(NC(=O)CO/N=C/c2ccccc2C)c(C)c1,100
4,COC(=O)CCSCc1cn2cc(Cl)ccc2n1,109
5,COc1ccc(-c2nc3ccc(C)cc3c(=O)o2)cc1OC,109
6,CCOC(=O)Cn1c(-c2ccccc2)ccc(C#N)c1=O,97.8
7,COc1ccc(OC(=O)C(C)N2C(=O)c3ccccc3C2=O)cc1 (stereo not drawn),104
8,O=C(Cc1ccc(Cl)cc1)OCC(=O)c1ccc[nH]1,109
9,O=C(COC(=O)CC1CCCC1)Nc1ccc(Cl)cn1,108
10,NC(=O)COC(=O)c1sc2ccccc2c1Cl,90.3
11,CCOC(=O)c1c(C)n(C)c2ccc(OC(C)C(=O)OC)cc12 (stereo not drawn),98.4
12,Cc1cc(C(=O)COc2cccc3cccnc23)c(C)n1C,87.9
13,CCOC(=O)COc1ccc(C2CC(C)=NN2c2ccccc2)cc1 (stereo not drawn),102
14,Cc1ccccc1Cn1cc(NC(=O)c2noc(C(C)C)c2[N+](=O)[O-])cn1,112
15,CCOC(=O)CCCNC(=O)COC(=O)c1cc(Br)c(Br)s1,107
16,O=C(N/N=C\c1ccco1)c1cncc(Br)c1,97.2
17,Cc1nnc(C)n1/N=C/c1cc(Br)cc(Br)c1O,105
18,COC(=O)C1=C(C(=O)OC)C(c2cc(Cl)ccc2O)c2sc(=O)[nH]c2S1 (stereo not drawn),92.5
19,CSCCC(=O)N1CCCC(CNC(=O)c2ccc(-c3ccccc3)cc2)C1 (stereo not drawn),97.5
20,CCOc1ccc(-c2ccc(C=O)o2)c([N+](=O)[O-])c1,98.1
21,O=[N+]([O-])c1ccc(Nc2ccccc2)c2nonc12,103
22,O=[N+]([O-])c1cncc([N+](=O)[O-])c1Nc1ccccc1Cl,88.5
23,CCCCc1ccc(NS(=O)(=O)c2c(C)n(C)c(=O)n(C)c2=O)cc1,89.4
24,CCOc1ccc(OCC(=O)OCc2cc(=O)n3cc(Br)ccc3n2)cc1,100
25,O=C(N/N=C\C=C\c1ccco1)c1cncc(Br)c1,97.4

row,SMILES,viability [%]
1,O=C(N/N=C/c1cccs1)c1cncc(Br)c1,101
2,COC(=O)C1CC(=O)N(c2ccc(OCc3ccccc3Cl)cc2)C1 (stereo not drawn),106
3,COc1cccc(OCC(=O)NNC(=O)C(=O)Nc2cccc(C)c2)c1,90.2
4,CC(C)=CCN1CCN(CCC2=C(C)CCCC2(C)C)CC1CCO (stereo not drawn),88.3
5,CN1C(=O)CC(Sc2ccccc2C(=O)O)C1=O (stereo not drawn),105
6,Cc1ccc(N/N=C2\CS(=O)(=O)N(C)c3ccsc32)cc1,91.9
7,CCCOc1ccc(-c2nc(C#N)c(NCCCn3ccnc3)o2)cc1,77.3
8,COc1ccc(C(=O)OCn2nnc3ccccc3c2=O)cc1[N+](=O)[O-],107
9,CC(C)CN(Cc1c(O)ccc2ccccc12)CC(C)C,98.1
10,O=C(CNC(=O)c1ccco1)OCc1ccc(C(=O)Oc2ccccc2)cc1,95.4
11,Oc1ccc(Cl)cc1CNCc1ccc(F)cc1,97.2
12,O=[N+]([O-])c1ccc(CNc2cccc(Cl)c2)s1,96.4
13,CCC(C)[C@H]1CN=C(N)N1CCc1cccc2ccccc12 (stereo partly drawn),104
14,COc1ccc(C(=O)OCn2nnc3ccccc3c2=O)cc1,93.6
15,CC(C)N=C1SC(CC(=O)Nc2ccccc2)C(=O)N1C(C)C (stereo not drawn),94.4
16,Cc1cccc(CC(=O)NCC2CCCCC2)c1,89.9
17,CCCN1C(=O)SC(CC(=O)Nc2ccccc2)C1=O (stereo not drawn),99.3
18,O=C(NCC1CCN(c2ccc(S(=O)(=O)N3CCOCC3)cc2)CC1)c1ccc(Cl)cc1,88
19,COC(=O)COc1ccc(S(=O)(=O)N2CCCCCC2)cc1,80.5
20,N#Cc1ccc(-c2ccc(OCC(=O)Nc3cccnc3)cc2)cc1,72.8
21,O=C(CN1CCN(c2ccccc2O)CC1)Nc1ccc2c(c1)CCC2,107
22,O=S(=O)(Nc1nccs1)c1ccc(NCc2cc(Br)cc(Br)c2O)cc1,88.4
23,COc1ccc(C2=NOC(COC(=O)c3ccc4ccccc4n3)C2)cc1 (stereo not drawn),95.9
24,COc1ccc(C(=O)COC(=O)CCC(=O)c2cccs2)cc1,105
25,O=C(O)COc1ccc2occ(C(=O)c3ccccc3)c2c1,96.2

row,SMILES,viability [%]
1,CCOC(=O)c1c(C)[nH]c(C)c1C(=O)COC(=O)c1ccc([N+](=O)[O-])s1,79.9
2,Cc1cc(C)c(OCC(=O)Nc2nnc(-c3ccco3)o2)c(C)c1,100
3,O=C(c1ccc(Cl)cc1)c1nnc(-c2ccncc2)o1,92.7
4,O=C(COC(=O)c1ccc([N+](=O)[O-])s1)Nc1ccc(Cl)cn1,92.2
5,O=C(OCC#CCSc1nnc(-c2ccncc2)o1)c1cccs1,103
6,O=C(Nc1nnc(-c2ccco2)o1)c1ccc(Cl)s1,72.1
7,CCN1CCN(C(=O)CN(Cc2ccccc2)S(C)(=O)=O)CC1,103
8,Clc1ccc(SCCOCCN2CCc3ccccc3C2)cc1,89.1
9,O=c1oc2ccccc2c2c1nnn2CCO,94.4
10,CCC(C)c1ccc(O)c(/C=N/O)c1 (stereo not drawn),99.8
11,COc1ccc2c3c(cccc13)OCC2=O,94.7
12,COc1ccc(NC(=O)c2ccc(COCC(F)(F)C(F)F)cc2)cc1,95.8
13,O=C(NCCC1CCCC1)c1cccs1,96.5
14,O=C1CC(N2CCN(Cc3ccccc3)CC2)C(=O)N1CCc1ccccc1 (stereo not drawn),93.1
15,NC(=O)N/N=C\c1cc(Br)ccc1O,92.7
16,O=C(N/N=C/c1cccc2cccnc12)c1ccccc1O,78.1
17,COCCNC(=O)CC(=O)N/N=C/c1cccc(C(=O)OC)c1,97.4
18,CCCOc1ccc(CCC(=O)N/N=C/c2ccc([N+](=O)[O-])o2)cc1,70.6
19,COC(=O)COc1ccc2c(-c3ccc(OC)cc3)cc(=O)oc2c1,104
20,Cc1cccc(C)c1N1C(=O)CC(N2CCSCC2)C1=O (stereo not drawn),98.7
21,Cc1ccc(C(=O)OCC(=O)N2CCCCCC2)c(O)c1,109
22,Cc1ccc(CCC(=O)Nc2ccc([N+](=O)[O-])cc2)o1,111
23,CN(C)c1ccc(NC(=O)COC(=O)c2cc(Cl)ccc2[N+](=O)[O-])cc1,108
